Screening data: PubChem BioAssay, National Center for Advancing Translational Sciences (NCATS)
ELG1 DNA repair: qHTS screen for small molecules that inhibit ELG1-dependent DNA repair in human embryonic kidney (HEK293T) cells expressing luciferase-tagged ELG1. HEK293T ELG1-luciferase reporter, luminescence, 16 h; DNA damage induced by 5-fluorouridine. Potency, µM (titrated, usually from 46.1 µM), for the others: at the top dose activity change, negative = inhibition, actives largely listed as inhibitors. 2.3% of 330,000 active; note: potency is the fitted concentration of half-maximal effect; nearly all actives have a fitted effect of over 55% in size
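Quantitative HTS, concentration-response format. 2,000 cells/well co-treated with 5-fluorouridine and compound, 16 hr in 5% CO2 at 37 °C; ONE-Glo luminescence read after 30 min.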
TDP1 cell CPT: qHTS for Inhibitors of human tyrosyl-DNA phosphodiesterase 1 (TDP1): qHTS in cells in presence of CPT | chicken DT40 Tdp1-/-;hTDP1 cells + 20 nM CPT, ATP luminescence, 48 h | Potency, µM (series often up to 46.2 µM), for inactives: at the highest dose activity change, negative = growth inhibition, hits mostly inhibitors | 12% of 420,000 active; note: potency is the fitted concentration of half-maximal effect; nearly all actives have a fitted effect of over 55% in size
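Chicken DT40 Tdp1-/- cells complemented with human TDP1, 400 cells/well, exposed to compounds plus 20 nM camptothecin for at least 48 h at 37 C; viability read as ATP content by CellTiter-Glo luminescence.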
HT1080-NT tox: qHTS for induction of synthetic lethality in tumor cells producing 2HG: qHTS for the HT-1080-NT fibrosarcoma cell line | HT-1080-NT fibrosarcoma viability, CellTiter-Glo ATP luminescence, 48 h | Potency, µM (doses to about 46.1 µM), without a hit: at the top dose activity, negative = less viability, most hits filed as cytotoxic | 1.6% of 360,000 active | AID 686970, 2013;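 note: NT is the 2HG producing partner of a matched IDH1 knockdown line; potency is the fitted concentration of half-maximal effect; 0% = DMSO-treated cells and -100% = media-only wells without cells; nearly all actives have a fitted effect of over 55% in size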
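Toxicity toward the 2HG-producing NT line was scored as %Activity, normalised to DMSO and no-cell wells, from CellTiter-Glo luminescence after 48 hours' treatment.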
HT1080 IDH1KD tx: qHTS for induction of synthetic lethality in tumor cells producing 2HG: qHTS for the HT-1080-IDH1KD cell line; HT-1080 IDH1 knockdown viability, ATP luminescence, 48 h; Potency, µM (doses to about 46.1 µM), for the others: top-dose activity, negative = toxicity, hits mostly cytotoxic; 2% of 360,000 active; AID 686971, 2013;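 note: potency is the fitted concentration of half-maximal effect; 0% = DMSO wells and -100% = cell-free medium wells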
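Luminescent ATP read-out (CellTiter-Glo, 10 min at room temperature) after 48 h compound exposure at 37 °C gave viability of IDH1-knockdown HT-1080 cells. Activity was normalised to DMSO and cell-free wells, then fitted as concentration-response curves.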
IL1B secr inh: qHTS for Inhibitors of Inflammasome Signaling: IL-1-beta AlphaLISA Primary Screen; THP-1 LPS/ATP IL-1B secretion, AlphaLISA, 16 h; hits give low values; activity change, % at 57.5 µM; 4.7% of 360,000 active; AID 743279, 2014; in the data active = activity change below about -50%; inconclusive = mostly about -30% to -49%
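Secreted IL-1B measured by AlphaLISA bead assay after 16 h compound exposure of THP-1 cells; compounds (final up to 57.5 uM) added 1 h before LPS (250 ng/mL) and ATP (1.25 mM) stimulation; lower signal means less secretion.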
TDP1 cell noCPT: qHTS for Inhibitors of human tyrosyl-DNA phosphodiesterase 1 (TDP1): qHTS in cells in absence of CPT. Potency, µM (titrated, usually from 46.2 µM), without a hit: top-dose activity change, negative = growth inhibition, hits mostly inhibitors. 15% of 420,000 active. DT40 Tdp1-/- hTDP1 cells, no CPT, ATP luminescence, 48 h. AID 686978, 2013; note: potency is the fitted concentration of half-maximal effect; nearly all actives have a fitted effect of over 55% in size
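DT40 Tdp1-/-;hTDP1 cells, no CPT (DMSO vehicle only), 400 cells/well; compounds pin-transferred; ≥48 hr, 37 °C; CellTiter-Glo 30 min RT dark, luminescence read.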
Numbers without * were called inactive; i = inactive; ? = inconclusive; . = not tested or not shown. A selection: hits, their analogues and other compounds. The true share with any hit is near 19%. Unless noted, calls come from the whole dose curve; as a rule, active = well fitted curve in the direction sought with a large enough effect; inconclusive = small, poorly fitted or top-dose-only effect, or another doubt; inactive = no such curve, though single readings can be large; an effect the other way counts as inactive or inconclusive. Unless noted, % is set by controls: 0 for no effect and ±100 for the full control effect.

SMILES	ELG1 DNA repair	TDP1 cell CPT	HT1080-NT tox	HT1080 IDH1KD tx	IL1B secr inh	TDP1 cell noCPT
C=CCN(c1ccccc1)S(=O)(=O)c1cccc(C(=O)O)c1	4%	1%	9%	11%	-7	-6%
CCOC(=O)C1=C(C)NC(=O)NC1c1ccccc1OCc1c(F)cccc1Cl (stereo not drawn)	12%	23µM*	-10%	-16%	-9	16µM*
CCN(CC)C1CCN(C(=O)c2cc(COc3ccc(-n4cncn4)cc3)on2)C1 (stereo not drawn)	19%	0%	0%	-2%	i	2%
O=C1NC[C@H](CCCCN2C[C@H](Cc3ccc(O)cc3)N(CCc3ccc(O)cc3)C(=O)C2=O)N(CCc2ccccc2)C1=O	.	1%	1%	14%	0	-3%
CCOc1ccc(NC(=O)C2CCN(c3nnc(C)c4c(C)n(-c5ccccc5)nc34)CC2)cc1	.	-14%	.	.	.	-26%
CC1(C(=O)Nc2ccc(F)cc2F)CCN1C(=O)CCC1CCCC1 (stereo not drawn)	.	?	?	2%	0	23µM*
Cc1ccc(/C=N/NC(=O)c2c[nH]c3ccccc23)s1	?	-22%	-2%	-2%	-25	?
COc1ccc(C(CC(=O)NCc2ccccc2Cl)N2Cc3ccccc3C2=O)cc1OC (stereo not drawn)	.	-27%	.	.	.	?
Cc1c2cnn(-c3ccccc3)c(=O)c2c(C)n1CC(=O)N1CCN(c2ccc(F)cc2)CC1	.	21µM*	.	.	.	15µM*
CC1(C)CC(NC(=O)c2ccc(Br)o2)CC(C)(C)N1	7%	3%	1%	12%	9	-1%
CC(=O)Nc1ccc(Nc2nnc(-c3ccc(C)c(S(=O)(=O)NCCO)c3)c3ccccc23)cc1	0%	5%	-8%	0%	?	3%
Cc1ccccc1Nc1c(-c2ccc(N3CCOCC3)cc2)nc2ccc(Cl)cn12	.	18µM*	.	.	.	16µM*
COc1cc(NC2CCCCC2O)c2nc(-c3ccc(Cl)cc3)ccc2c1 (stereo not drawn)	-16%	21µM*	?	?	-24	?
CCCCCOC(=O)Nc1ccc(S(=O)(=O)Nc2cccc([N+](=O)[O-])c2)cc1	-16%	-21%	?	?	-88*	?
Cc1cccn2c(=O)c3cc(C(=O)NCCN4CCOCC4)c(=N)n(CCc4ccccc4)c3nc12	-27%	?	-11%	1%	-63*	23µM*
COc1ccc(-n2c(-c3ccc(C(C)(C)C)cc3)n[nH]c2=S)c(OC)c1	.	16µM*	-4%	-8%	-1	23µM*
COc1ccccc1C(=O)Nc1ccc2nc(SCC(=O)N3CCCC3)sc2c1	.	?	.	.	.	4.1µM*
O=C(NC1CCCCC1)C(CCc1ccccc1)n1c(=O)c(-c2ccccc2)nc2ccccc21 (stereo not drawn)	.	?	4%	1%	-5	-29%
CCc1ccc2c(CN(C)Cc3ccc(OC(F)F)c(OC)c3)cc(=O)oc2c1	?	18µM*	-1%	-6%	-14	?
CCc1ccc(CN(C)C(=O)CCc2nnc(CCc3ccccc3OC)o2)nc1	-10%	-24%	7%	9%	29	-6%
O=C(CSc1nnc(CNC(=O)c2ccco2)o1)Nc1ccccc1C(F)(F)F	?	0%	15%	19%	-4	29%
CCN(CC)CCOc1ccc(C(O)(Cc2ccc(Cl)cc2)c2ccc(C)cc2)cc1 (stereo not drawn)	.	3µM*	.	.	.	4.7µM*
Cc1cc([N+](=O)[O-])ccc1NC(=O)c1csc(C)c1C	?	?	-4%	3%	-18	?
COc1ccc(-c2cc(C(=O)Nc3cccc(O)c3)no2)cc1	?	-28%	4%	-5%	-9	-16%
COc1ccc(C(=O)OCCN2C(=O)c3ccccc3C2=O)cc1	14%	-27%	11%	13%	2	-13%
SMILES	ELG1 DNA repair	TDP1 cell CPT	HT1080-NT tox	HT1080 IDH1KD tx	IL1B secr inh	TDP1 cell noCPT
O=c1[nH]c2ccc(NS(=O)(=O)c3ccc(Cl)cc3)cc2[nH]1	-15%	-12%	0%	0%	0	-11%
CCn1c(CNC(=O)c2ccc(OC)cc2)nnc1SCC(=O)Nc1cccc(C)c1C	.	-2%	.	.	.	-30%
COc1cccc(C2Nc3c(F)cc(Br)cc3C3C=CCC32)c1OC (stereo not drawn)	3%	16µM*	2%	8%	-6	18µM*
CC(=O)Nc1cc2c3c(c1)CC(=O)N3CCC2	13%	0%	2%	5%	23	-3%
COc1cc(C2c3c(-c4cc(Cl)c(C)cc4O)n[nH]c3C(=O)N2Cc2cccnc2)ccc1O (stereo not drawn)	?	-6%	3%	-14%	-59*	?
CCc1ccc(NS(=O)(=O)c2cccc3nonc23)cc1	6%	3%	-12%	5%	0	?
Cc1[nH]c(C)c(C(=O)/C=C/c2ccc([N+](=O)[O-])cc2)c1C	-14%	16µM*	?	12µM*	-97*	23µM*
Cc1cc(N/N=C/c2ccccc2O)c2ccccc2n1	-6%	16µM*	0%	-11%	-63*	16µM*
c1ccc(-c2cn(-c3ccccc3)c3ncnc(NCCCN4CCOCC4)c23)cc1	-15%	?	?	?	-86*	?
